Molecules are shown by their SMILES. Inconclusive results are not listed. A call without a number means that no potency is given here. Activity calls are given as the source filed them. Calls come from the whole dose curve; as a rule, active = well fitted activation curve with a large enough effect; inconclusive = small, poorly fitted or top-dose-only effect; inactive = flat fitted curve, though single readings scatter.
Potency is the fitted concentration of half-maximal effect.

This experiment can be described thus: qHTS for Inhibitors of Cell Surface uPA Generation: Confirmatory Assay for Cherry-picked Compounds. Particulars: cell surface uPA activity generation, qHTS confirmation; series mostly up to 115 µM. In a few lines:
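RAW 264.7 cells at 4000/well, incubated overnight, then treated with compounds. After 24 h at 37 C, viability was read by ATPlite luminescence. An increase in signal indicates blocked uPA-dependent LF entry.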
On to `O=C(CNS(=O)(=O)c1ccc(F)cc1)Nc1ccccc1`, for which the Potency result was “inactive”. The value for `CCOc1ccccc1N(CC(=O)Nc1ccc(OC)cc1)S(=O)(=O)c1ccccc1` was “inactive”. The value for `COc1ccc(C(=O)CC2(C(=O)O)CCCCC2)cc1` was “inactive”. As for `OCC1CCCCN1CC(O)COC(c1ccc(F)cc1)c1ccc(F)cc1` (stereo not drawn), the entry is “inactive”; as for `O=C(NC[C@H]1CCCO1)c1cccc2c1C(=O)c1ccc(-c3ccc(F)cc3OCc3ccccc3)cc1S2(=O)=O`, “inactive”. With `Cc1c(C(=O)N(Cc2ccccc2Cl)C2CCS(=O)(=O)C2)oc2ccccc12` (stereo not drawn), the Potency result was “inactive”. As to `O=C(COC(=O)C1CC2C=CC1C2)NCc1ccccc1Cl` (stereo not drawn), the Potency entry was “inactive”. The value for `Cc1ccc(S(=O)(=O)N(C)c2ccc(OC(=O)c3ccc(=O)[nH]c3)cc2)cc1` was “inactive”; that for `COc1cccc2c1Oc1ncccc1N(C(=O)CCC(=O)NCc1ccc(C)cc1)C2` was “inactive”; that for `O=C(Nc1ccc(Cl)cn1)C1CCCN(c2ncnc3c2nc2n3CCCCC2)C1` (stereo not drawn) was “inactive”. The value for `C[C@H](CO)N1C[C@H](C)[C@H](CN(C)S(=O)(=O)c2cn(C)cn2)Oc2ccc(NC(=O)Nc3ccc(C(F)(F)F)cc3)cc2CC1=O` was “inactive”. The value for `COc1ccc(NS(=O)(=O)c2c(C)n(C)c(=O)n(C)c2=O)cc1OC` was “inactive”.

Take `O=C(O)c1ccc(-c2ccc(/C=C3\NC(=O)N(Cc4ccc(Cl)cc4)C3=O)o2)cc1`: the Potency result was “inactive”.

Consider `O=C(COc1ccc(C(=S)N2CCOCC2)cc1)N1CCOCC1`, for which the Potency entry was “inactive”. The value for `CSc1ccccc1OCc1cc(C(=O)NCCCn2nc(C)cc2C)no1` was “inactive”; that for `O=C(NCCOc1ccc(F)cc1)C1CCN(S(=O)(=O)c2ccccc2)CC1` was “inactive”. The value for `O=C(N/N=C/c1cccs1)c1ccco1` was “inactive”; that for `C[C@@H]1O[C@@H](O[C@@H]2C(=O)c3c(O)cc(O)cc3O[C@H]2c2ccc(O)c(O)c2)[C@H](O)[C@H](O)[C@H]1O` was “inactive”; that for `CCN1CCN(C(c2ccccc2)c2nnnn2Cc2ccc3c(c2)OCO3)CC1` (stereo not drawn) was “inactive”. The value for `CCOC(=O)CC(=O)CSc1nc2c(C)c(C)ccc2cc1C` was “inactive”; that for `N#CCC(=O)N/N=C/c1ccc(OCC(=O)Nc2ccc(F)cc2)cc1` was “inactive”; that for `CCCc1nn2c(=O)cc(CSCC(=O)Nc3ccccc3)nc2s1` was “inactive”.

Regarding `COc1ccc([C@@H]2[C@@H]3C(=O)N(C(C)(C)C)C(=O)[C@@H]3[C@]3(C)C(=O)N(c4cccc(Cl)c4)C(=O)N23)cc1`, the Potency result was “inactive”. As for `O=C(Nn1cnnc1)c1ccc(Cl)cc1`, the entry is “inactive”; as for `CN(CC(=O)NCCCn1ccnc1)S(=O)(=O)c1ccc(Cl)cc1`, “inactive”; as for `O=C(CCS(=O)(=O)c1ccc2c(c1)NC(=O)CS2)NCc1cccs1`, “inactive”. For `Cc1ccc(-n2nc3c(c2NC(=O)c2ccc4c(c2)OCO4)CS(=O)C3)c(C)c1` (stereo not drawn), the Potency entry was “inactive”. As for `COc1ccc(NS(=O)(=O)c2cccc(C(=O)NCc3ccccc3CN3CCCC3)c2)cc1`, the figure is 7.36 µM (active); as for `Cc1nc(NC(=O)CSc2nnc(C3CC3)n2C)sc1C(=O)N(C)C`, “inactive”; as for `COc1cccc(C(=O)NCC(c2ccco2)N2CCc3ccccc3C2)c1` (stereo not drawn), “inactive”.

As for `c1ccc(C2[C@H]3CN(Cc4cccnc4)[C@H](c4ccccc4)C34CC2(c2ccccc2)C4)cc1` (stereo partly drawn), the Potency entry was “inactive”. As for `Cc1cc(C)nc(NC(=O)CSc2nccc(C)n2)n1`, the entry is “inactive”; as for `COc1cc(/C=N/NC(=O)Cc2csc(C)n2)ccc1OCC(C)C`, “inactive”. In the case of `Cn1cnc([N+](=O)[O-])c1Sc1ccc(Br)cc1`, the Potency result is “inactive”. The value for `Cc1ccnc(NC(=O)CCNS(=O)(=O)c2ccc(C)c(C)c2)c1` was “inactive”; that for `CCOc1ccc(NC(=S)N2CCC(c3ccc(C)cc3)C2)cc1` (stereo not drawn) was “inactive”. As for `Cc1ccc2oc(=O)c3cnn(CC(=O)Nc4ccccc4N4CCN(C)CC4)c3c2c1`, the figure is 9.27 µM (active); as for `O=C(CC1(O)C(=O)Nc2ccccc21)c1cccc(Br)c1` (stereo not drawn), “inactive”.

The values are drawn from PubChem BioAssay AID720519 (National Center for Advancing Translational Sciences (NCATS), 2013).
